High-throughput results from PubChem.
Compounds with a hit are over-represented: about 1.7% of the library has one in this group of screens.
GSTO1 inh = inhibitors of recombinant GSTO1, primary screen, counter-screen for RBBP9 inhibitor project, biochemical, fluorescence polarization; activity-based probe fluorescence polarization; inhibition, % at 5.96 µM; 1.1% of 300,000 active; Glutathione S-transferase omega-1 (Homo sapiens), P78417;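 active = inhibition above the campaign mean inhibition plus 3 SD, cut at about 35% in these data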;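 note: 0% = GSTO1-1 with DMSO and 100% = wells lacking GSTO1-1 enzyme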
LYPLA2 counter = LYPLA2 inhibitors, primary screen, counter-screen for PME1 inhibitor project, biochemical, fluorescence polarization, FP-Rh probe ABPP; Acyl-protein thioesterase 2 (Homo sapiens), O95372; recombinant LYPLA2; inhibition, % at 5.9 µM; 0.38% of 320,000 active;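 active = inhibition above the screen-wide mean plus 3 SD, limit set per campaign, cut at about 26% in these data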;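 note: 0% = LYPLA2 with DMSO and 100% = wells lacking LYPLA2 enzyme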
Target sequence (O95372 whole entry, looked up): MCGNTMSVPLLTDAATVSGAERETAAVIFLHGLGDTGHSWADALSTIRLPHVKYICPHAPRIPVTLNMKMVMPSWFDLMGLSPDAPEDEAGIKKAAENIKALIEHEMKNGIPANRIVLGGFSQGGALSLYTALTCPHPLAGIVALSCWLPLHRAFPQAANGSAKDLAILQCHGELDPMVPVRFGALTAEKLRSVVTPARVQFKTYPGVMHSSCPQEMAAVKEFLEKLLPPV
PME-1 primary = PME-1 inhibitors via competitive probe labeling, primary screen, biochemical, fluorescence polarization, FP-Rh probe, HTS; AID 2130, 2009; recombinant PME-1; inhibition, % at 5.9 µM; 0.53% of 320,000 active; Protein phosphatase methylesterase 1 (Homo sapiens), Q9Y570;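 active = inhibition above the campaign mean of all compounds plus 3 SD, cut at about 26% in these data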;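 note: competitive labeling of PME-1 active site by serine hydrolase directed probe; 0% = PME-1 with DMSO and 100% = wells lacking PME-1 enzyme; inhibitors block probe labeling so polarization falls and inhibition rises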
LYPLA1 inh = LYPLA1 inhibitors, primary screen, counter-screen for PME1 inhibitor project, biochemical, fluorescence polarization, FP-Rh probe ABPP | Acyl-protein thioesterase 1 (Homo sapiens), O75608 | inhibition, % at 5.9 µM | 0.16% of 320,000 active | recombinant LYPLA1;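 active = inhibition above the mean of all tested compounds plus 3 SD, set per campaign, cut at about 14% in these data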;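 note: inhibitors block serine hydrolase probe labeling of LYPLA1 so polarization falls; 0% = enzyme with DMSO and 100% = wells lacking LYPLA1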
Target sequence (O75608 whole entry, looked up): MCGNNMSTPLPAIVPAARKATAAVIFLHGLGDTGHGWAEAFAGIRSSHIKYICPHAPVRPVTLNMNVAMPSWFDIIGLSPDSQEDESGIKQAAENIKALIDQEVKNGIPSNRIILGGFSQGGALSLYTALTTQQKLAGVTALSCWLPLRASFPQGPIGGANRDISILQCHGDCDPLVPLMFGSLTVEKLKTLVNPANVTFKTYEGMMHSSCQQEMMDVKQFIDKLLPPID
PAD4 inh = human PAD4 inhibitors, primary screen, biochemical, fluorescence polarization, 1536-well format | Protein-arginine deiminase type-4 (Homo sapiens), Q9UM07 | recombinant PAD4, RCA probe fluorescence polarization | inhibition, % at 6.36 µM | 0.41% of 330,000 active;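 active = percent inhibition above a cutoff equal to the mean of all tested compounds plus 3 SD, cut at about 15% in these data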;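 note: 0% = PAD4 with RCA probe and DMSO and 100% = probe without PAD4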
Fam108B counter = mouse Fam108B serine hydrolase inhibitors, primary screen, counter-screen for RBBP9 inhibitor project, biochemical, fluorescence polarization. recombinant Fam108B, FP-Rh probe fluorescence polarization. inhibition, % at 9.51 µM. 0.33% of 300,000 active. AID 1947, 2009;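 active = inhibition above the screen mean inhibition plus 3 SD, computed separately per campaign, cut at about 18% in these data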;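 note: inhibitors lower polarization as less probe binds the enzyme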
The depositor's hits bear a star; nt = no result shown.

SMILES	GSTO1 inh	LYPLA2 counter	PME-1 primary	LYPLA1 inh	PAD4 inh	Fam108B counter
COc1cccc(N=Nc2c(=O)[nH]n3c(=O)c4c([nH]c23)CCC4)c1	10	-3	36*	3	-1	5
O=C(N/N=C\c1ccc(COc2ccc([N+](=O)[O-])cc2)o1)c1ccc(Cl)cc1	-21	-32	-10	-14	-1	-5
O=C(/C=C/c1ccc([N+](=O)[O-])s1)N1CCCCC1	35*	-3	12	-3	-5	2
CC1(C)C(/C=C/C=C/C=C/C=C2\N(CCCCS(=O)(=O)O)c3ccc4ccccc4c3C2(C)C)=[N+](CCCCS(=O)(=O)[O-])c2ccc3ccccc3c21	41*	-25	-52	-8	-35	-4
O=C(NCc1cccs1)C1CCC(CNS(=O)(=O)c2cccc3nsnc23)CC1 (centres undefined)	2	9	0	-1	1	1
Cc1ccc2c(c1)N(CC(=O)NC1CCCCC1C)C(=O)CO2 (centres undefined)	4	-1	3	-8	-5	3
Cc1nn(-c2ccccc2)c2sc(-c3n[nH]c(=S)o3)cc12	6	6	39*	9	7	7
O=C(OCc1ccccc1)c1ccccc1	-3	5	1	1	-2	2
Nc1ccccc1-c1nnc(-c2ccccc2N)n1N	-1	0	-6	1	-3	1
O=C(NNc1c2ccccc2nc2ccccc12)c1cccc(O)c1	0	-4	40*	-2	7	6
CC(C)(C)OC(=O)C[C@H]1C/C=C\C[C@H](CC(=O)N(CCO)Cc2ccccc2)C(=O)N2CCC[C@H]2COC1=O	nt	nt	nt	nt	-1	nt
O=[N+]([O-])c1ccc(C2Nc3cccc4cccc(c34)N2)cc1	26	-9	29*	-6	2	13
COc1cccc(/C=C/c2[nH]c(=O)[nH]c(=O)c2[N+](=O)[O-])c1O	36*	2	4	-1	4	2
N#Cc1cc2ccccc2nc1SCC(=O)Nc1ccccc1N1CCOCC1	5	-4	30*	-2	3	-8
O=C(NNC(=O)c1cc(Cl)ccc1O)c1cccc(S(=O)(=O)N2CCOCC2)c1	37*	-7	-1	-4	-2	2
Cc1ccc(NC(=O)CSc2nc(-c3ccco3)nc3cc(=O)[nH]n23)c(Cl)c1	32	2	2	-1	3	6
Cn1c(SCC(=O)c2cc(Cl)c(Cl)s2)nnc1-c1ccco1	44*	0	-1	0	-4	-4
Cc1cc(OCC(=O)OC(C)C(=O)Nc2ccc(N3CCOCC3)cc2)ccc1Cl (centres undefined)	nt	6	-1	-2	-3	nt
CC(NC(=O)Cc1ccccc1)c1ccccc1 (centres undefined)	8	3	-3	1	-7	-1
COc1ccc(NCC(=O)Nc2cccc(S(=O)(=O)N3CCCC3)c2)cc1Cl	nt	nt	nt	nt	0	nt
O=C(O)C1OC(Oc2cc3oc(-c4ccccc4)cc(=O)c3c(O)c2O)C(O)C(O)C1O (centres undefined)	37*	5	-3	2	-3	2
O=C(c1nn(-c2ccccc2)c(=O)c2ccccc12)N1CCN(c2ncccn2)CC1	6	-5	10	-3	-1	-2
c1ccc2sc(Nc3nc4cc5c(cc4s3)OCO5)nc2c1	0	0	47*	-1	-2	3
CC1CCN(C2=C(NS(=O)(=O)c3ccccc3)C(=O)c3ccccc3C2=O)CC1	35*	12	3	4	-6	2
CC(C)(C)OC(=O)NCCCCC1=CC2=CC(=O)C(C)(OC(=O)c3ccco3)C(=O)C2=CO1 (centres undefined)	41*	-8	2	2	-2	-1
COc1cccc(/C=C2\Sc3ccc(C(=O)NCc4cccnc4)cc3N(C)C2=O)c1	-9	4	3	-5	-1	2
C/C(CC(=O)Nc1ccc(Cl)cc1Cl)=N\NC(=O)C(=O)N1CCCC1	4	8	-3	-2	-7	-3
COc1ccc(CNC(=O)C(c2ccccc2F)N(C(=O)c2csnn2)C2CC2)cc1 (centres undefined)	0	-5	0	2	3	2
